Source: PubChem BioAssay (National Center for Advancing Translational Sciences (NCATS))
Rows were chosen to be rich in hits. Some 12% of all compounds tested hit in one or more screens of this group.
RORg inh: inhibitors of mouse ROR gamma transcriptional activity; P51450; Drosophila S2 Gal4-RORgamma UAS-luciferase reporter, 20 h; Potency, µM (doses to about 53.6 µM), without a hit: top-dose activity change, negative = inhibition, hits mostly inhibitors; 5.4% of 310,000 active; AID 2551; note: nearly all actives have a fitted effect of over 60% in size
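Compounds are pin-transferred onto Drosophila Schneider cells expressing a copper-inducible Gal4–ROR gamma transactivation domain fusion. After 1 hr, copper sulfate is added to 700 uM final; luciferase is read 20 hr later.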
PLK1 PBD inh: PLK1 (human) polo-box domain binding inhibition | Plk1 PBD binding of FITC phosphopeptide, fluorescence polarization | 2.8% of 360,000 active | P53350 | Potency, µM, without a hit: max response, negative = inhibition, usual class: inhibitors; note: series mostly up to about 57 µM; nearly all actives have a fitted effect of over 65% in size
ALDH1A1 inh: ALDH1A1 (human) enzyme inhibition; P00352; Purified ALDH1A1, NADH fluorescence, propionaldehyde substrate; Potency, µM (series often up to 75.3 µM), for the others: at the highest dose activity, negative = inhibition, usual class: inhibitors; 7.3% of 220,000 active; AID 1030; active = well fitted inhibition curve with a large enough effect, not every such curve was filed as active; inconclusive = small, poorly fitted or top-dose-only effect, or another doubt; inactive = no such curve, though single readings can be large or run the other way;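 note: plate controls were no enzyme wells and a reference inhibitor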
Target sequence (P00352 whole entry, looked up): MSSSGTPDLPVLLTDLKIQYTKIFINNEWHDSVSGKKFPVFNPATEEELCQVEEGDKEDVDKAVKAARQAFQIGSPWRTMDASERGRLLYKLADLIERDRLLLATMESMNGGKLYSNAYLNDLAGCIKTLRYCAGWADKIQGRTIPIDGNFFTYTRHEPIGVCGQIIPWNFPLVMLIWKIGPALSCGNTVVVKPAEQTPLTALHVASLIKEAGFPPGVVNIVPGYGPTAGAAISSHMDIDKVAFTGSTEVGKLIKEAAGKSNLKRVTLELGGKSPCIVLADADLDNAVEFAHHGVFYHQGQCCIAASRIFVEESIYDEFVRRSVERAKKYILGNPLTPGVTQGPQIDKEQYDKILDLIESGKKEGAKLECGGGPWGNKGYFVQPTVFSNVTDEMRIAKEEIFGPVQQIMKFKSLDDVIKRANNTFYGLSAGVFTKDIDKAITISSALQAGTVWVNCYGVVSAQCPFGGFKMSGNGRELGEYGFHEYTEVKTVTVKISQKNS
Gal4-VP16 FLuc: inhibits Gal4-VP16 luciferase reporter, ROR gamma counter-screen | Drosophila S2 Gal4-VP16 UAS-luciferase, luminescence, 20 h | AID 2546 | Potency, µM (series often up to 53.6 µM), inactives show at the top dose activity, negative = inhibition, hits mostly inhibitors | 3.5% of 310,000 active;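 note: Gal4-VP16 expression switched on by copper sulfate through the metallothionein promoter; nearly all actives have a fitted effect of over 50% in size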
Sfp PPTase inh: inhibitors of Bacillus subtilis Sfp phosphopantetheinyl transferase; Q9F4F7; Biochemical Sfp PPTase activity, qHTS; Potency, µM, for the others: largest response in the series, negative = inhibition, usual class: inhibitors; 3.5% of 310,000 active; AID 1490;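 note: the enzyme is Sfp with the accession as filed and its product quenches rhodamine fluorescence; 0% = enzyme reaction without inhibitor and -100% = no enzyme wells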
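Step 1, compound plus 15 nM Sfp-PPTase, 15 min, room temperature. Step 2, add rhodamine-CoA (5 uM) and BHQ-2-YbbR (12.5 uM). Step 3, read 525/598 nm fluorescence at 0 and 30 min.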
An asterisk follows results filed as active; ? = inconclusive; . = no result given; [ ] = dose if it differs, or a comment. Unless noted, calls come from the whole dose curve; as a rule, active = well fitted curve in the direction sought with a large enough effect; inconclusive = small, poorly fitted or top-dose-only effect, or another doubt; inactive = no such curve, though single readings can be large; an effect the other way counts as inactive or inconclusive. Unless noted, % is set by controls: 0 for no effect and ±100 for the full control effect; potency is the fitted concentration of half-maximal effect.

SMILES | RORg inh | PLK1 PBD inh | ALDH1A1 inh | Gal4-VP16 FLuc | Sfp PPTase inh
COc1cccc2sc(Nc3nc(-c4ccncc4)cs3)nc12 | 13µM* | -4% | 1% | -14% | 1%
O=C(c1cccnc1)N1N=C2CCCCCC2C1(O)C(F)(F)F (stereo not drawn) | -1% | -16% | ? | -6% | -9%
O=C(Nc1nc2cc3c(cc2s1)OCO3)c1ccco1 | ? | 0% | . | ? | -10%
CCN(CC)c1ccc(CN(C(=O)c2ccco2)C2CCS(=O)(=O)C2)cc1 (stereo not drawn) | 0% | -7% | 22µM* | 6% | -3%
O=C(NCC1CCCO1)Nc1ccccc1 (stereo not drawn) | 0% | -4% | 11% | 4% | 5%
O=C1N=C(O)CN1/N=C\c1ccc(-c2ccc([N+](=O)[O-])cc2)o1 | -15% | . | -1% | -19% | -3%
COc1ccc(OC)c(C2CC(c3c(-c4ccccc4)c4cc(Cl)ccc4[nH]c3=O)=NN2S(C)(=O)=O)c1 (stereo not drawn) | ? | 12% | ? | -8% | 45µM*
COc1ccc(NC(=O)CSCc2cc(=O)n3cc(C)sc3n2)cc1 | -13% | 30µM* | . | 1% | 8%
CN1CCN(C(c2ccc(Br)cc2)c2cc(Cl)c3cccnc3c2O)CC1 (stereo not drawn) | 2.8µM* | 5.3µM* | . | 0.79µM* | 50µM*
O=C(c1ccco1)N1CCN(C(=O)C23CC4CC(CC(C4)C2)C3)CC1 | 2% | -10% | . | 2% | 4%
Cc1cnc(CNc2cc(-c3ccc(N(C)C)cc3)ncn2)cn1 | -39% | . | ? | -14% | 2%
CCC1CCCCN1C(=O)Cn1c(=O)n(CCCC(=O)NCc2ccco2)c(=O)c2sccc21 (stereo not drawn) | 36% | ? | . | 6% | 4%
NNC(=O)c1ccccc1-n1cccc1 | ? | -23% | ? | 12% | 15%
Cc1ccc(/C=N/NC(=O)c2ccco2)s1 | ? | -10% | 9% | -7% | -1%
Cc1ccc2cc(CN(CCO)Cc3nnnn3Cc3ccc(F)cc3)c(=O)[nH]c2c1 | ? | -11% | 20µM* | 4% | -2%
O=C(N/N=C1/CC2CCC1C2)c1cc2ccccc2cc1O (stereo not drawn) | 0.89µM* | -9% | . | 0.79µM* | 15%
CN(C)c1cccc(C(=O)Nc2ccc(N3CCOCC3)cc2)c1 | ? | -5% | 4% | 6% | 10%
Cc1ccc(C)c(NC(=S)Nc2cccc3cnccc23)c1 | ? | ? | 8.9µM* | 9% | 32µM*
CN1C(=O)CC(N2CCN(CCN=CC3=C(O)CC(C)(C)CC3=O)CC2)C1=O (stereo not drawn) | -4% | -18% | -11% | -5% | 7%
CCCCN1C(=O)C(CC(=O)NC2CCCCC2)CC(C(=O)N(C)C)=C1C (stereo not drawn) | . | -1% | . | . | .
Cc1ccc(C(=O)OCC(=O)Nc2sc3c(c2C#N)CCC3)cc1 | -35% | 0% | 25µM* | -21% | -17%
CCn1cc(C(=O)N2CC(C)CC(C)C2)c(=O)c2cc(S(=O)(=O)N(C)C)ccc21 (stereo not drawn) | 2% | 21µM* | 5% | 4% | 4%
O=C1CSC(=S)N1N=Cc1ccc(Cl)s1 | . | 0% | . | . | .
COc1ncccc1-c1ccc2nncn2c1 | . | 5% | . | . | .
COc1ccc(/C(C)=N/N2C(C)CCCC2C)c(OC)c1 (stereo not drawn) | 13µM* | 2% | . | ? | 6%
CCNC(=O)N(C)c1c(CC)nc2ccc(C(=O)N3CCN(C(=O)c4ccco4)CC3)cn12 | . | -5% | . | . | .
CSc1ccc(CN2CCC(C(=O)NCc3ccc(C)cc3)CC2)cc1 | -6% | -19% | -6% | 0% | 56µM*
COc1cc(O)c(C(=O)/C=C/c2ccc(OC)c(O)c2)c(OC)c1 | ? | . | 14µM* | ? | -38%
CN(C)CCCOC1C(C(O)CO)OC2OC(C)(C)O[C@@H]21 (stereo partly drawn) | 1% | . | 2% | -5% | 17%
